According to PubChem BioAssay:
Active and inactive are the calls of the source.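 The calls were made as follows, unless noted: active = visually confirmed hit in the image check and inhibition above 20%; inconclusive = visually confirmed hit but inhibition not above 20%; inactive = no visual hit in the image check.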

Key:
[1] = inhibitors of TNFa-induced NFkB p65 translocation, primary screen, imaging, HUVEC, MLSMR starter and 10KST1 sets (AID 438;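 active = inhibition above 20% together with a positive visual image hit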;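 also: compound added about 3h40 before a 20 min TNFalpha stimulation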;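 as to inhibition: signal is the nuclear over cytoplasmic p65 intensity ratio per well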); conditions: HUVEC TNFa-induced p65 nuclear translocation; cell count: measured here: nuclei count (cytotoxicity indicator), at 2.08 µM; inhibition: at 2 µM, stronger effect = higher value, 0% TNFa-plus-vehicle, 100% no-TNFa wells
[2] = reduction of polyQ htt aggregates in cells – imaging, exon1htt(103Q)mCFP cells, high-content imaging, primary screen (AID 483;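 active = visual image review flags a hit and inhibition of aggregation exceeds 20%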;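 also: compound exposure lasted 3 days before fixation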;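 as to nuclei count: percent of the per-plate median nuclei count of sample wells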); conditions: exon1htt(103Q)mCFP cell line, aggregate imaging, at 2 µM; inhibition of aggregation: stronger effect = higher value; nuclei count: measured here: cell count, toxicity
[3] = endothelial E-selectin expression blockers – imaging, HUVEC, immunofluorescence, MLSMR starter and 10KST1 sets, primary screen (AID 487); conditions: HUVEC TNFalpha-induced E-selectin immunofluorescence imaging, at 2 µM; inhibition: stronger effect = higher value; nuclei count: measured here: cell number, toxicity;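 as to inhibition: signal is fraction of cell area covered by stained E-selectin grains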;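 as to nuclei count: 100% = median nuclei count of all wells on the same plate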
[4] = biological target: Voltage-gated potassium channel subunit beta-2 (Rattus norvegicus) (UniProt P62483); test: inhibitors of rat Kvbeta2 reductase activity – biochemical, NADPH fluorescence, primary screen (AID 622;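 active = fluorescence slope higher than the sample average by over 3 SD, cut at about -0.22 in these data, passing the limit was not always enough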;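 also: slope of raw intensity against log time taken from 70 to 1610 s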); conditions: recombinant KvBeta, 4-cyanobenzaldehyde reduction, at 10 µM, stronger effect = higher value
[5] = biological target: Voltage-gated potassium channel subunit beta-2 (Rattus norvegicus) (UniProt P62483); test: enhancers of rat Kvbeta2 NADPH turnover – biochemical, NADPH fluorescence, primary screen (AID 623;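 active = NADPH fluorescence slope more negative than the mean of all samples by about 3 SD, 99.7% confidence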;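 also: fluorescence intensity change per second fitted from 20 to 320 s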); conditions: Recombinant KvBeta, NADPH fluorescence decrease slope, 10 min; at 10 µM; stronger effect = lower value
[6] = biological target: Alpha-2C adrenergic receptor (Homo sapiens) (UniProt P18825); test: compounds altering alpha2C-coupled GIRK flux – cell-based, HEK293 alpha2C/GIRK1/2, thallium flux, primary screen (AID 624;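 active = fluorescence slope after compound addition differing from the mean of all screened samples at 99.7% confidence, in either direction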;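 also: slope of fluorescence ratio to pre-addition baseline per second over 15 to 24 s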); conditions: thallium flux BTC fluorescence, at 10 µM, actives lie on both sides
[7] = blockers of RIG-like receptor reporter activation – cell-based, Sendai virus stimulus, luciferase, 10K MLSCN set, TLR/RLR signaling modifier project, primary screen (AID 602276;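 active = inhibition at or above 50% at 10 µM; inactive = inhibition below 50%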;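 also: firefly luciferase from ISG56 promoter only with Renilla not read in this screen; 0% = Sendai virus plus DMSO and 100% = medium plus DMSO without virus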); conditions: HEK293 RL24 IRF3 luciferase reporter, at 10 µM, stronger effect = higher value
[8] = TLR3 IRF3 reporter activation blockers – cell-based, poly I:C stimulus, luciferase, 10K MLSCN set, primary screen (AID 602277;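 active = inhibition of the reporter signal at or above 50%; inactive = inhibition below 50%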); conditions: HEK293-TLR3 RL24 IRF3 luciferase reporter, at 10 µM, stronger effect = higher value

Alpha-2C adrenergic receptor (Homo sapiens), sequence (P18825 whole entry, looked up): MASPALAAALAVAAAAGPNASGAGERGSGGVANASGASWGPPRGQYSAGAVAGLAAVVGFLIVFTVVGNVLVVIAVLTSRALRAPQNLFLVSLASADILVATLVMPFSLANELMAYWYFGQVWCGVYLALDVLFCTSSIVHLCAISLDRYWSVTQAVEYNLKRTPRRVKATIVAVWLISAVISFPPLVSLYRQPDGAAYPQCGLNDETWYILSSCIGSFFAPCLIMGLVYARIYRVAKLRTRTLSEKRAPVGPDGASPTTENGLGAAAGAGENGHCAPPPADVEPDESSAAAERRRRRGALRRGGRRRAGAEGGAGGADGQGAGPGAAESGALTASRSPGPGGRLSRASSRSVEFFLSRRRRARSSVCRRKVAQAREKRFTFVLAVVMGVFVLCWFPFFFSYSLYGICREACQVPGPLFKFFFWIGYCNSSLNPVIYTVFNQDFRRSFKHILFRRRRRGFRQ
Voltage-gated potassium channel subunit beta-2 (Rattus norvegicus), sequence (P62483 whole entry, looked up): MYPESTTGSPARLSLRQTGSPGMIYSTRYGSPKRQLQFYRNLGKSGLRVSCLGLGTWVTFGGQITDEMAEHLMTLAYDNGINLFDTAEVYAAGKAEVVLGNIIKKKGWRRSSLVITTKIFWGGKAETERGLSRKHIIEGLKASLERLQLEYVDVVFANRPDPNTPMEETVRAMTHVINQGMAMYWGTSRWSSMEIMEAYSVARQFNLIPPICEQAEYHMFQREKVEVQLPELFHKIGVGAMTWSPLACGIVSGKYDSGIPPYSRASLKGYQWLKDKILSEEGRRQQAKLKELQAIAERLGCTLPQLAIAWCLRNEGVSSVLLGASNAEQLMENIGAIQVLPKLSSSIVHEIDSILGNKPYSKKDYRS

SMILES	cell count [1]	inhibition [1]	inhibition of aggregation [2]	nuclei count [2] [%]	inhibition [3]	nuclei count [3] [%]	fluorescence slope [4]	NADPH fluorescence slope [5]	slope [6]	inhibition [7]	inhibition [8]
N#CCC(=O)N1CCn2c1nc1ccccc12	301	-3.4% (inactive)	-20.8% (inactive)	94.4	-16.4% (inactive)	101	-0.492 (inactive)	-3.8e-05 (inactive)	0.00588 (inactive)	11.2% (inactive)	24.2% (inactive)
Cn1c(=O)c(=O)n(C)c2cc(S(=O)(=O)N3CCCCC3)ccc21	289	0.7% (inactive)	22.5% (inactive)	83.6	-3.4% (inactive)	87.6	-0.426 (inactive)	-7.3e-05 (inactive)	0.00642 (inactive)	14.8% (inactive)	14.6% (inactive)
COc1ccc(CCNC(=O)c2ccncc2)cc1OC	162	-18.8% (inactive)	10.4% (inactive)	95.7	11.2% (inactive)	90	-0.499 (inactive)	-4.1e-05 (inactive)	0.00561 (inactive)	17.7% (inactive)	19.9% (inactive)
COc1ccc(S(=O)(=O)Nc2ccc(F)c(F)c2)cc1Cl	723	8.5% (inactive)	5.1% (inactive)	102	-8.3% (inactive)	98.5	-0.496 (inactive)	-1.9e-05 (inactive)	0.0057 (inactive)	8.01% (inactive)	31.5% (inactive)
COc1cccc(-c2nnc(NC(=O)Cc3cccs3)s2)c1	710	-5% (inactive)	22% (inactive)	79.8	1.2% (inactive)	92	-0.452 (inactive)	-3e-05 (inactive)	0.00526 (inactive)	2.67% (inactive)	-7.11% (inactive)
CC(C)Oc1cc2oc(=O)c3c(c2cc1Cl)CCC3	385	0.8% (inactive)	-21.6% (inactive)	56.6	-10.2% (inactive)	96.1	-0.445 (inactive)	2.2e-05 (inactive)	0.00687 (inactive)	-1.44% (inactive)	-17.4% (inactive)
CCCS(=O)(=O)N1CCCC(C(=O)NC2CCCC(C)C2C)C1 (stereo not drawn)	357	-0.5% (inactive)	7.4% (inactive)	92.6	-13.1% (inactive)	105	-0.551 (inactive)	2.2e-05 (inactive)	0.00599 (inactive)	9.58% (inactive)	-2.45% (inactive)
CCN(CC)CCNC(=O)c1ccc(CS(=O)(=O)c2ccc(Br)cc2)o1	655	11.2% (inactive)	-11.8% (inactive)	103	21.7% (inactive)	117	-0.611 (inactive)	-3.9e-05 (inactive)	0.00568 (inactive)	7.79% (inactive)	25.7% (inactive)
Cc1c(Cl)cnc(NC(=O)COC(=O)C(NC(=O)c2ccco2)C(C)C)c1Cl (stereo not drawn)	362	7.4% (inactive)	-2.1% (inactive)	80.5	-17.2% (inactive)	112	-0.584 (inactive)	-3.9e-05 (inactive)	0.00552 (inactive)	6.87% (inactive)	5.64% (inactive)
CN(C)CCCn1c(N)c(C#N)c2nc(C#N)c(C#N)nc21	735	-14.6% (inactive)	0% (inactive)	128	-55.1% (inactive)	106	-0.0856 (active)	-1.8e-05 (inactive)	0.00617 (inactive)	48.9% (inactive)	79.3% (active)
c1ccc(OCc2nc(-c3ccccc3)no2)cc1	300	2.6% (inactive)	12.9% (inactive)	87.7	-72.6% (inactive)	91.1	-0.539 (inactive)	4.5e-05 (inactive)	0.0046 (inactive)	-80.4% (inactive)	-193% (inactive)
CC(=O)c1c(C)[nH]c(C(=O)N2CCN(C(=O)c3ccco3)CC2)c1C	233	-19.9% (inactive)	9.5% (inactive)	94.7	-98.1% (inactive)	120	-0.537 (inactive)	9e-06 (inactive)	0.00697 (inactive)	-22.5% (inactive)	10.9% (inactive)
Cc1cccnc1NC(=O)CCCN1C(=O)c2ccccc2C1=O	366	1.7% (inactive)	-11.4% (inactive)	102	-32.4% (inactive)	87.7	-0.409 (inactive)	-6.3e-05 (inactive)	0.00485 (inactive)	11.3% (inactive)	10.4% (inactive)
CCc1cc2c(=O)n(C(C)C(=O)OC3CCCCC3)cnc2s1 (stereo not drawn)	561	0% (inactive)	32% (inactive)	114	-73.8% (inactive)	103	-0.486 (inactive)	-3.4e-05 (inactive)	0.00382 (inactive)	-49.6% (inactive)	-101% (inactive)
Cc1cccc(NC(=O)c2ccccc2O)c1C	497	4.9% (inactive)	-10% (inactive)	98.2	-5.3% (inactive)	122	-0.482 (inactive)	-2.8e-05 (inactive)	0.00603 (inactive)	-45.5% (inactive)	-93.4% (inactive)
Cc1ccc(NC(=O)c2ccccc2O)cc1	631	12.1% (inactive)	8% (inactive)	91.3	-203% (inactive)	119	-0.602 (inactive)	-5.6e-05 (inactive)	0.00651 (inactive)	-61.1% (inactive)	-73.1% (inactive)
Cc1cc(-n2c(C)cc(C(=O)CSc3nc4ccccc4c(=O)n3Cc3ccco3)c2C)no1	288	-8.6% (inactive)	8.4% (inactive)	95	-104% (inactive)	96.6	-0.441 (inactive)	-2e-05 (inactive)	0.00698 (inactive)	8.08% (inactive)	-48.8% (inactive)
CCCOc1ccc(S(=O)(=O)NCCCN2CCOCC2)c2ccccc12	402	5.8% (inactive)	-33.7% (inactive)	106	-43.1% (inactive)	118	-0.418 (inactive)	-4.8e-05 (inactive)	0.00402 (inactive)	16% (inactive)	13.7% (inactive)
CCOC(=O)Cc1nnc(NC(=O)c2ncn[nH]2)s1	343	0.2% (inactive)	-4.6% (inactive)	99.8	-5.5% (inactive)	119	-0.438 (inactive)	-5.2e-05 (inactive)	0.00725 (inactive)	-0.284% (inactive)	5.11% (inactive)
Cc1cc2ncn(C(=O)c3c(-c4ccccc4)noc3C)c2cc1C	202	-15.9% (inactive)	-7.9% (inactive)	85.7	25.9% (inactive)	99.7	-0.433 (inactive)	-2.6e-06 (inactive)	0.00548 (inactive)	5.72% (inactive)	18.2% (inactive)
CCOC(=O)C1=C(C)NC(C)=C(C(=O)OCC)C1c1cc(N)ccc1OC(F)F	181	-11% (inactive)	22.6% (inactive)	83.8	-12.2% (inactive)	96.5	-0.445 (inactive)	4.3e-05 (inactive)	0.00592 (inactive)	8.52% (inactive)	28.4% (inactive)
CC1(C)C(=O)Nc2ccccc2N1C(=O)COC(=O)Cn1cnc2ccccc2c1=O	465	2.5% (inactive)	-1.8% (inactive)	107	-67.7% (inactive)	116	-0.364 (inactive)	-1.3e-05 (inactive)	0.00422 (inactive)	7.38% (inactive)	20.1% (inactive)
Fc1ccc(NCc2nnc(SCc3nnc(-c4ccccc4)o3)n2CC2CCCO2)cc1 (stereo not drawn)	571	-9.7% (inactive)	-6% (inactive)	56.6	14.2% (inactive)	90.9	-0.528 (inactive)	3.2e-05 (inactive)	0.00596 (inactive)	-28.3% (inactive)	-12.4% (inactive)
O=C(Nc1nc2c(s1)CCCC2)C1COc2ccccc2O1 (stereo not drawn)	695	-13.1% (inactive)	30.9% (inactive)	110	-26.2% (inactive)	114	-0.517 (inactive)	-1.6e-05 (inactive)	0.00646 (inactive)	31% (inactive)	-19.8% (inactive)
CC1CCN(Cc2ccc(NC(=O)C3CCN(c4nnc(-n5cccc5)s4)CC3)cc2)CC1	720	-3% (inactive)	13.7% (inactive)	50.5	44.3% (inactive)	97.9	-0.409 (inactive)	-5.4e-05 (inactive)	0.0059 (inactive)	10.3% (inactive)	44% (inactive)
COc1ccc(C)cc1NCc1cccc(OC)c1OC	335	-7% (inactive)	7% (inactive)	111	-41.1% (inactive)	110	-0.496 (inactive)	-2.7e-05 (inactive)	0.00476 (inactive)	-7.74% (inactive)	24.1% (inactive)
C=CCn1c(SCC(=O)NCCCC)nc2scc(-c3ccco3)c2c1=O	650	-6.7% (inactive)	2.2% (inactive)	120	-4.2% (inactive)	99.8	-0.444 (inactive)	-3.5e-05 (inactive)	0.00561 (inactive)	19.3% (inactive)	28.9% (inactive)
CSC1=NCCN1C(=O)c1ccc(S(=O)(=O)N2CCCC2)cc1	611	0.8% (inactive)	9.6% (inactive)	107	-7.2% (inactive)	105	-0.592 (inactive)	-1.6e-05 (inactive)	0.00671 (inactive)	11.2% (inactive)	33.2% (inactive)
